Only some compounds are listed: those with a hit (about 19% of all), similar ones and a draw of the others.
IL-1B inflam inh = blocks inflammasome-driven IL-1 beta release; THP-1 LPS/ATP IL-1B secretion, AlphaLISA, 16 h; active compounds read low; activity change, % at 57.5 µM; 360,000 tested, 4.7% active; AID 743279; in the data active means activity change below about -50%; inconclusive means mostly about -30% to -49%
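Secreted IL-1B measured by AlphaLISA bead assay after 16 h compound exposure of THP-1 cells; compounds (final up to 57.5 uM) added 1 h before LPS (250 ng/mL) and ATP (1.25 mM) stimulation; lower signal means less secretion.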
HT1080NT lethal = kills 2HG-producing HT-1080-NT fibrosarcoma cells; HT-1080-NT fibrosarcoma viability, CellTiter-Glo ATP luminescence, 48 h; AID 686970; 360,000 tested, 1.6% active; Potency, µM (top dose mostly 46.1 µM), hits mostly cytotoxic;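 further: NT is the 2HG producing partner of a matched IDH1 knockdown line; nearly all actives have a fitted effect of over 55% in size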
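HT-1080-NT fibrosarcoma cells (2HG-overproducing), 750 cells/well in RPMI with 5% FBS, dosed after 2 h and incubated 48 h at 37C. CellTiter-Glo luminescence normalized to DMSO and no-cell wells; concentration-response curves fitted and classed.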
HT1080 IDH1KD tx = kills HT-1080 cells with IDH1 knockdown; HT-1080 IDH1 knockdown viability, ATP luminescence, 48 h; Potency, µM (series often up to 46.1 µM), most hits filed as cytotoxic; 360,000 tested, 2% active; AID 686971
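In this qHTS, HT-1080 cells depleted of IDH1 are exposed for 48 h at 37 °C to compound titrations. Toxicity is scored from CellTiter-Glo luminescence, with DMSO as full viability and medium alone as none.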
DT40 TDP1 CPT = DT40-hTDP1 cell growth loss with CPT; chicken DT40 Tdp1-/-;hTDP1 cells + 20 nM CPT, ATP luminescence, 48 h; Potency, µM (titrated, usually from 46.2 µM), hits mostly inhibitors; 420,000 tested, 12% active; AID 686979; further: nearly all actives have a fitted effect of over 55% in size
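Chicken DT40 Tdp1-/- cells complemented with human TDP1, 400 cells/well, exposed to compounds plus 20 nM camptothecin for at least 48 h at 37 C; viability read as ATP content by CellTiter-Glo luminescence.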
TDP1 cell noCPT = qHTS for Inhibitors of human tyrosyl-DNA phosphodiesterase 1 (TDP1): qHTS in cells in absence of CPT. DT40 Tdp1-/- hTDP1 cells, no CPT, ATP luminescence, 48 h. Potency, µM (series often up to 46.2 µM), usual class: inhibitors. 420,000 tested, 15% active. AID 686978, 2013; further: nearly all actives have a fitted effect of over 55% in size
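Growth kinetics read by CellTiter-Glo luminescence after ≥48 hr at 37 °C. Cells: DT40 Tdp1-/- stably carrying human TDP1, 400 per well, compound exposure in the absence of CPT (DMSO vehicle).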
Large screens that a line does not name were inactive. Unless noted, the call rests on the fitted dose curve; in most records, active means well fitted curve in the direction sought with a large enough effect; inconclusive means small, poorly fitted or top-dose-only effect, or another doubt; inactive means no such curve, though single readings can be large; an effect the other way counts as inactive or inconclusive.

CCOc1ccc(C2c3[nH]c4ccccc4c3CCN2C(=O)CSc2ccccc2)cc1 (configuration not stated)	DT40 TDP1 CPT inconclusive, TDP1 cell noCPT 21µM (no result: IL-1B inflam inh, HT1080NT lethal, HT1080 IDH1KD tx)
CC(=O)c1ccc(N2CCN(S(=O)(=O)c3ccc(-c4cnc(C5CC5)o4)cc3)CC2)cc1	HT1080NT lethal 15µM, HT1080 IDH1KD tx 21µM, DT40 TDP1 CPT 3.3µM, TDP1 cell noCPT inconclusive
Cc1c(O)ccc(/C=N/Nc2nc(-c3cccnc3)nc3ccccc23)c1O	HT1080NT lethal 18µM, HT1080 IDH1KD tx inconclusive, DT40 TDP1 CPT 5.2µM, TDP1 cell noCPT 3.7µM
Cc1ccc(NC(=O)COc2ccc(Br)cc2CO)cc1S(=O)(=O)N1CCOCC1	DT40 TDP1 CPT inconclusive, TDP1 cell noCPT 18µM
CCCCCCSc1ccc([C@@H]2[C@H]3C(=O)N(C)C(=O)[C@H]3[C@]3(C(=O)OC)CCCCN23)cc1	DT40 TDP1 CPT inconclusive, TDP1 cell noCPT inconclusive
NC(Cc1ccc(C(F)(F)F)cc1)c1csc(NC(=O)NCCc2ccccc2)n1 (configuration not stated)	IL-1B inflam inh -101.0, HT1080NT lethal 23.1µM, HT1080 IDH1KD tx 18.4µM, DT40 TDP1 CPT 11.6µM, TDP1 cell noCPT 13µM
COc1ccc2c(c1)O[C@@]1(CCCC[C@@H]1C)CC2=O	DT40 TDP1 CPT inconclusive, TDP1 cell noCPT inconclusive
COc1ccc(/C=N\NC(=O)c2ccc([N+](=O)[O-])c(C)c2)cc1COc1ccccc1C(N)=O	none
CC(C)C[C@H]1CNC(=S)N1CC1CCCN1C[C@H](Cc1ccc(O)cc1)N1C[C@H](Cc2ccccc2)N(CC2CCCCCC2)C1=S (some centres not stated)	DT40 TDP1 CPT inconclusive, TDP1 cell noCPT 21µM
COC(=O)[C@@]1(Cc2ccc(F)cc2)[C@H]2c3cc(C(=O)N4CCCC4)n(CCF)c3C[C@H]2CN1C(=O)c1ccccc1	IL-1B inflam inh inconclusive, HT1080NT lethal inconclusive, DT40 TDP1 CPT 23µM, TDP1 cell noCPT 23µM
COc1cccc(-c2cnc(C(O)c3c(C)cc(C)cc3C)[nH]2)c1 (configuration not stated)	DT40 TDP1 CPT inconclusive, TDP1 cell noCPT inconclusive
COc1ccc(C2(C)NC(=O)N(CC(=O)Nc3ccc4ccccc4c3)C2=O)cc1OC (configuration not stated)	IL-1B inflam inh -55.3, HT1080NT lethal inconclusive, TDP1 cell noCPT inconclusive
Cc1cc(C)c2nc(C)cc(Nc3ccc(C(=O)N(C)C)cc3)c2c1	none
COc1ccccc1N1CCN(C(=O)c2oc3ccc(F)cc3c2C)CC1	DT40 TDP1 CPT 21µM, TDP1 cell noCPT 16µM
Cc1occc1-c1nnc(SCC(=O)Nc2ccccc2-c2ccccc2)n1C	DT40 TDP1 CPT inconclusive, TDP1 cell noCPT 16µM
COc1ccc(-c2sc3ccc(N4CCOCC4)cc3c2C#Cc2ccsc2)cc1	DT40 TDP1 CPT 18.4µM, TDP1 cell noCPT inconclusive
COc1ccc(CCNC(=O)C2CCN(Cc3nc(-c4ccc(Cl)cc4)oc3C)CC2)cc1OC	TDP1 cell noCPT inconclusive
O=C1[C@@H]2Cc3c([nH]c4ccccc34)CN2C(=O)CN1CCCCCO	none
CC(=O)NC12CC3CC(C1)CC(C(=O)OCC(=O)c1cc(C)n(C)c1C)(C3)C2	DT40 TDP1 CPT 16µM, TDP1 cell noCPT inconclusive
O=S(=O)(c1ccc2c(c1)OCCO2)N1CCN(c2nc(-c3cccs3)nc3ccccc23)CC1	DT40 TDP1 CPT inconclusive, TDP1 cell noCPT inconclusive (no result: IL-1B inflam inh)
CSc1nc2ccc(NC(=O)c3cc4ccccc4o3)cc2s1	none
NC(COCc1ccccc1)c1csc(Nc2cc(NCCCO)ncn2)n1 (configuration not stated)	DT40 TDP1 CPT inconclusive, TDP1 cell noCPT inconclusive
Cc1oc(-c2ccc(Cl)cc2)nc1CN1CCCC(C(=O)NCCc2ccc(Cl)cc2)C1 (configuration not stated)	DT40 TDP1 CPT 7.3µM, TDP1 cell noCPT 5.8µM (no result: IL-1B inflam inh, HT1080NT lethal, HT1080 IDH1KD tx)
CCOC(=O)C1(Cc2ccc(O)cc2)NC(c2ccco2)C2C(=O)N(c3ccccc3F)C(=O)C21 (configuration not stated)	none
CCN=c1scc(-c2ccc(F)cc2)n1/N=C/c1ccccn1	IL-1B inflam inh -51, HT1080 IDH1KD tx inconclusive, DT40 TDP1 CPT inconclusive, TDP1 cell noCPT 16µM
Cc1cc(C(=O)OC(C(=O)Nc2ccc(C)c(Cl)c2)c2ccccc2)c(C)o1 (configuration not stated)	DT40 TDP1 CPT 23µM, TDP1 cell noCPT 29µM
CCC(=O)OCCNc1cc(Sc2nccn2C)c2nonc2c1[N+](=O)[O-]	IL-1B inflam inh -67.5, HT1080NT lethal 14.6µM, HT1080 IDH1KD tx inconclusive, DT40 TDP1 CPT 1.03µM, TDP1 cell noCPT 2.31µM
Cc1occc1-c1nnc(SCC(=O)Nc2ccc(F)cc2)n1Cc1ccccc1	IL-1B inflam inh -80, HT1080NT lethal 21µM, HT1080 IDH1KD tx inconclusive, DT40 TDP1 CPT inconclusive, TDP1 cell noCPT inconclusive
COc1cccc(C(=O)NC2CCCN(C3Cc4ccccc4C3)C2)c1OC (configuration not stated)	DT40 TDP1 CPT inconclusive
O=C(N/N=C/c1cccc([N+](=O)[O-])c1)C1COc2ccccc2O1 (configuration not stated)	none
COc1cc(OC)c(C(=O)OCC(=O)NC23CC4CC(CC(C4)C2)C3)cc1OC	DT40 TDP1 CPT inconclusive
CCOc1ccccc1NC(=O)C(=O)Nc1ccc2nc3n(c(=O)c2c1)CCCCC3	DT40 TDP1 CPT 23.1µM, TDP1 cell noCPT 18.4µM (no result: IL-1B inflam inh, HT1080NT lethal, HT1080 IDH1KD tx)
O=[N+]([O-])c1ccc(SCCc2ccncc2)cc1	DT40 TDP1 CPT inconclusive, TDP1 cell noCPT 21µM
N#C/C(=C/c1ccccc1[N+](=O)[O-])c1nnc2n1CCCCC2	none
COC(=O)c1ccc2c(c1)N(C)S(=O)(=O)c1cnc(SCC(=O)C(C)(C)C)nc1-2	none
CCc1cc(=O)oc2c3c(cc(OCC(=O)NCc4ccccn4)c12)OC(C)(C)CC3	DT40 TDP1 CPT 23.1µM, TDP1 cell noCPT inconclusive
COc1ccccc1NC(=O)Nc1ccccc1Br	DT40 TDP1 CPT 18µM, TDP1 cell noCPT inconclusive
O=C(NCCN1CCOCC1)/C(=C\c1ccc(Br)cc1)NC(=O)c1cccs1	none
O=S(=O)(c1ccc(-c2cnc(C3CC3)o2)cc1)N1CCN(c2ccc(F)cc2)CC1	DT40 TDP1 CPT 0.92µM, TDP1 cell noCPT 0.41µM (no result: IL-1B inflam inh, HT1080NT lethal, HT1080 IDH1KD tx)
COCCNC(=O)C1(C)CCCN(Cc2ccc3ccccc3c2Br)C1 (configuration not stated)	HT1080 IDH1KD tx inconclusive, DT40 TDP1 CPT inconclusive, TDP1 cell noCPT inconclusive
CCc1ccc(CNC(=O)c2ccc3c(c2)NC(=O)C(N2CCOCC2)S3)cc1 (configuration not stated)	HT1080NT lethal inconclusive, DT40 TDP1 CPT 23µM
COc1ccccc1N1CCN(C(=O)c2onc(C)c2Cl)CC1	HT1080NT lethal inconclusive, HT1080 IDH1KD tx inconclusive, DT40 TDP1 CPT inconclusive, TDP1 cell noCPT inconclusive
CC1CCN(c2ccc(C(=O)NCc3cccs3)cn2)CC1	DT40 TDP1 CPT inconclusive
COCCn1c(COC)nc2ccccc21	none
CCOC(=O)c1ccc(NC(=O)COC)cc1	none
CC(Cc1cccnc1)NC(=O)c1cc(COc2c(F)cccc2F)on1 (configuration not stated)	DT40 TDP1 CPT inconclusive, TDP1 cell noCPT inconclusive
